# Compound activity as filed in PubChem.
# An excerpt weighted towards active compounds, which were near 2.8% of everything screened.
# HSP90 refold inh: blocks HSP90-mediated luciferase refolding in reticulocyte lysate. Rabbit reticulocyte lysate, luciferase refolding luminescence, 3 h. inhibition, % at 5.6 µM. 0.91% of 290,000 active;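 active = inhibition above the screen-wide mean plus 3 SD, computed separately per campaign, cut at about 16% in these data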;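 note: 0% = DMSO wells and 100% = 60 µM geldanamycin wells; inhibitors lower the luminescence because luciferase stays unfolded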
# SENP8 block-1: SENP8 (human) protease inhibition; recombinant SENP8, Nedd8 substrate fluorescence; inhibition, % at 20 µM; 0.64% of 360,000 active; in the data active = inhibition mostly above about 40%, no sharp cut-off; inactive = mostly below about 27%
# Target sequence (Q96LD8 whole entry, looked up): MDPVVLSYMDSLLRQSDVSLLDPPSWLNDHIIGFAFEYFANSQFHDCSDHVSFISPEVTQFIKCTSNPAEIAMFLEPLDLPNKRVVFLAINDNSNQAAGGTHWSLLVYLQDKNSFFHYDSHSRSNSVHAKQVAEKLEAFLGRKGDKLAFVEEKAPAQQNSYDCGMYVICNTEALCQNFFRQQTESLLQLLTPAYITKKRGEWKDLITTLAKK
# SENP6 inh: inhibitors of human SENP6 protease; Recombinant SENP6 catalytic domain, aminoluciferin luminescence; 1.8% of 330,000 active; AID 2599; inhibition, % at 10 µM;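 active = inhibition above about 50% at the single tested dose, limit read from the data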;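 note: plate controls were DMSO wells with enzyme for no effect and DMSO wells lacking enzyme for full effect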
# SENP7 inh: inhibitors of human SENP7 protease; Q9BQF6; recombinant SENP7, Z-RLRGG-aminoluciferin luminescence, 40 min; inhibition, % at 5 µM; 1.5% of 330,000 active; AID 434973;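 active = inhibition above about 50% at the single test dose, limit read from the data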;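 note: plate controls were DMSO with enzyme for no effect and no enzyme buffer wells for full effect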
# SENP8 block-2: SENP8 protease inhibition; AID 2540; 1.2% of 330,000 active; inhibition, % at 10 µM; Q96LD8; purified SENP8, Z-RLRGG-aminoluciferin cleavage, luminescence; in the data active = inhibition above about 50%
# SENP8 confirm: confirmation of human SENP8 protease inhibitors; shares compounds with SENP7 inh; 40% of 6,200 active; Recombinant SENP8, Z-RLRGG-aminoluciferin luminescence, 60 min; inhibition, % at 12.5 µM;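 active = mean inhibition across replicates above about 50%, limit read from the data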
# SENP6 conf: confirmation of human SENP6 protease inhibitors; shares compounds with SENP7 inh; AID 488915; inhibition, % at 12.5 µM; 58% of 6,200 active; recombinant SENP6, Z-RLRGG-aminoluciferin luminescence
# SENP7 confirm: human SENP7 inhibition, confirmed; 69% of 6,200 active; shares compounds with SENP7 inh; recombinant SENP7, Z-RLRGG-aminoluciferin luminescence, 40 min; inhibition, % at 12.5 µM; AID 488917
# Casp3 select: selectivity test for SENP inhibitors: human caspase-3 inhibition | shares compounds with SENP7 inh | purified caspase-3, Z-DEVD-aminoluciferin luminescence, 60 min | inhibition, % at 12.5 µM | 60% of 6,200 active | AID 488918;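 active = mean inhibition above about 50%, limit read from the data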;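 note: plate controls were enzyme with DMSO for no effect and wells without caspase-3 for full effect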
# Target sequence (P42574 28-227 limits assumed): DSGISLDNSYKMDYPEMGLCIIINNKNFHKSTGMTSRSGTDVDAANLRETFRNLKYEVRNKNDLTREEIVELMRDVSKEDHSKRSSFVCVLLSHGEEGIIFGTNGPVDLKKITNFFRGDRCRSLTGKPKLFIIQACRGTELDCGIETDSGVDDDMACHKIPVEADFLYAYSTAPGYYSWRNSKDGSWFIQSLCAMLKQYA
# Luc interf: interferes with luciferase luminescence in SENP counter-screen; inhibition, % at 12.5 µM; Pre-incubated SENP8/Z-RLRGG-aminoluciferin, luciferase luminescence interference; 39% of 6,200 active; shares compounds with SENP7 inh; AID 488919;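 active = mean inhibition above about 50% when retested at one dose, limit read from the data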;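 note: plate controls were DMSO wells with completed reaction for no effect and substrate without enzyme for full effect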
# * hit, by the source's call; i = inactive; x = no result given.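 Rule for the calls, unless noted: active = mean inhibition above about 50% in the one-dose retest (limit read from the data); inactive = the rest.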
SMILES,HSP90 refold inh,SENP8 block-1,SENP6 inh,SENP7 inh,SENP8 block-2,SENP8 confirm,SENP6 conf,SENP7 confirm,Casp3 select,Luc interf
Cc1ccc(C2C(C#N)=C(N)SC(N)=C2C#N)o1,0,x,23,10,9,x,x,x,x,x
O=c1cc(-c2ccccc2)[nH]n1-c1ccc([N+](=O)[O-])cc1,-3,40,84*,25,79*,86*,93*,100*,90*,71*
COc1cccc(/C=N/NC(=O)CNC(=O)C(c2ccccc2)c2ccccc2)c1O,2,-267,52*,4,43,38,44,63*,59*,-3
OC(c1ccccc1)c1nc(-c2ccc3c(c2)OCO3)cs1 (stereo unspecified),x,0,x,x,x,x,x,x,x,x
O=C(O)c1ccc(COc2ccc(Cl)cc2)o1,0,16,79*,82*,80*,91*,90*,97*,32,89*
CSc1ccc(-c2cc(=O)c3ccccc3o2)cc1,0,-280,59*,-12,57*,66*,63*,84*,51*,38
O=C(O/N=C1\CCCc2ccccc21)c1ccc(F)cc1,3,9,78*,95*,72*,11,55*,26,42,14
COc1cc(C#Cc2ccc3cc(CCO)oc(=O)c3c2)cc(OC)c1,x,i,84*,85*,80*,81*,83*,95*,61*,65*
COc1ccc(C)cc1NC(=O)CCc1c(C)nn(-c2ccc(N3CCCCC3)nn2)c1C,2,-15,26,4,9,x,x,x,x,x
Cc1ccc(C(=O)Nc2cccc(C(F)(F)F)c2)cc1Nc1ccccn1,x,-37,-11,-5,-6,x,x,x,x,x
O=C(O)c1ccc(-n2cc(C(=O)c3ccccc3O)cn2)cc1,-2,12,84*,78*,78*,81*,79*,93*,91*,85*
CCOc1ccc(/C=C/C2=NNC(=O)CC2)cc1,0,-5,70*,74*,55*,-24,52*,88*,86*,68*
c1ccc(CC2CCN(C(c3cccs3)c3nnnn3C3CCCC3)CC2)cc1 (stereo unspecified),7,12,0,7,-2,x,x,x,x,x
CCCCc1ccc(NC(=S)NCc2cccc(OC)c2)cc1,2,8,6,12,-2,x,x,x,x,x
COc1cccc(NC(=O)c2ccc3nc(C)sc3c2)c1,-8,16,91*,89*,72*,80*,81*,95*,87*,84*
COc1ccccc1C(=O)NC(=O)Nc1cccc(Cl)c1,4,20,79*,85*,82*,44,36,40,42,30
N/C(=N\OC(=O)c1ccc(Cl)cc1Cl)c1ccncc1,-2,15,77*,62*,59*,62*,64*,84*,73*,64*
O=C(c1cc(-c2ccc3c(c2)OCO3)on1)N1CCOCC1,15,-3,67*,57*,32,58*,52*,84*,82*,54*
O=c1[nH]c(-c2ccccn2)nc2ccccc12,-4,0,-5,5,2,x,x,x,x,x
O=C1C(Nc2cccc(O)c2)=C(N2CCCCC2)C(=O)c2ccccc21,3,76*,81*,41,63*,57*,77*,45,94*,-1
CCC1(C)N=C(c2ccc3c(c2)OCO3)CC(c2ccccc2O)N1 (stereo unspecified),-4,-151,91*,2,78*,82*,46,13,48,63*
COc1ccc(N2C(=O)C(CC(N)=O)N(NC(=O)c3cccc(OC)c3)C2=S)cc1 (stereo unspecified),-2,-10,18,6,0,x,x,x,x,x
O=C(Nc1ccc(Br)cn1)c1ccc(Br)s1,5,11,50*,48,39,10,16,77*,40,27
O=c1oc2cc(O)c(Cl)cc2c2ccccc12,-1,-89,61*,11,34,50*,45,73*,68*,38
COc1cccc(C(=O)Nc2ccc(C(F)(F)F)n(C)c2=O)c1,6,-22,45,80*,65*,9,50,82*,70*,21
SMILES,HSP90 refold inh,SENP8 block-1,SENP6 inh,SENP7 inh,SENP8 block-2,SENP8 confirm,SENP6 conf,SENP7 confirm,Casp3 select,Luc interf
Cc1nc2sc3c(c2c(=O)o1)CCC3,-2,6,14,1,1,x,x,x,x,x
c1cncc(-c2nc3ccccc3[nH]2)c1,1,-33,-13,-2,-5,x,x,x,x,x
CCOC(=O)Cn1nc(C)n(-c2ccc(C)cc2)c1=O,-1,5,-3,101*,7,3,1,-1,0,-1
c1cc(-c2noc(-c3ccc4c(c3)OCO4)n2)ccn1,3,x,x,x,x,x,x,x,x,x
COc1ccc(C(=O)NCC(=O)N/N=C/c2ccco2)cc1OC,6,14,101*,-7,-10,7,7,14,7,7
Fc1cc(Cl)c(OCc2noc(-c3ccsc3)n2)c(Cl)c1,1,25,-4,-2,-4,x,x,x,x,x
COc1ccc(CNC(=S)Nc2cccc(Cl)c2)cc1,x,33,-15,9,1,x,x,x,x,x
COc1ccc(CN2CCC[C@]3(N[C@H](c4ccc(C(F)(F)F)cc4)[C@@H]4C(=O)N(C)C(=O)[C@@H]43)C2=O)cc1,x,-28,x,x,x,x,x,x,x,x
O=C(Nc1ccc(Cl)cc1)c1ccc(Br)cc1F,-3,14,51*,50,44,20,40,40,40,8
Clc1cnc(N/N=C/c2ccco2)c(Cl)c1,10,-70,81*,-1,61*,15,19,30,84*,20
Cc1ccc(NC(=O)C2(C)CCN2C(=O)Cc2ccc(-c3ccccc3)cc2)cc1 (stereo unspecified),x,17,x,x,x,x,x,x,x,x
COc1cc(-c2nc3ccccc3s2)ccc1O,3,-272,94*,89*,94*,95*,96*,102*,88*,95*
O=C(Nc1ccccc1NC(=O)c1csnn1)c1csnn1,-2,6,-13,-6,-5,x,x,x,x,x
Cc1ccc(C(=O)Nc2nc3c(s2)CCCC3)o1,6,-54,94*,93*,82*,11,90*,100*,93*,29
